Results on nine compounds are retold here after PubChem BioAssay (NCATS).

Results filed as inconclusive are left out. The source made the active and inactive calls. Calls come from the whole dose curve; as a rule, active = well fitted inhibition curve with a large enough effect; inconclusive = small, poorly fitted or top-dose-only effect; inactive = no such curve, though single readings can be large or run the other way.
% is set by controls: 0 for no effect and ±100 for the full control effect.

The test relates to Zika virus NS2B-NS3 protease (linked construct). Nature of the test: Primary screen NINDS Rhodamine qHTS for Zika virus inhibitors (AID 1347160). Note: nearly all actives have a fitted effect of over 55% in size. To be noted: purified NS2B-NS3 protease, Rhodamine110 substrate fluorescence; series mostly up to 57.1 µM; activity change, negative = inhibition: at the top concentration. An outline of the steps: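 Purified NS2B-NS3 protease with the NS2B hydrophilic domain joined by a flexible linker (25 nM) in 10 mM Tris-HCl pH 8.0, 0.01% Tween 20, preincubated 15 min at RT with compound; Rhodamine110 peptide substrate 1.5 µM; fluorescence change over 15 min; 4-parameter Hill fit.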
In general terms: qHTS replaces the single test concentration by a dilution series.
`CC(=O)N[C@H]1[C@H](O[C@H]2CC[C@@]3(C)C(CC[C@]4(C)C3CC=C3C5CC(C)(C)CC[C@]5(C(=O)O)[C@H](O[C@@H]5O[C@H](CO)[C@@H](O)[C@H](O)[C@H]5O)C[C@]34C)C2(C)C)O[C@H](CO[C@@H]2OC[C@H](O)[C@H](O)[C@H]2O[C@@H]2OC[C@@H](O)[C@H](O)[C@H]2O)[C@@H](O)[C@@H]1O` (some centres undefined): the “activity change, negative = inhibition” value is -1.46% [at 15.1 µM] (inactive).

With `CC(C)c1ccc(CC(=O)N2CCC[C@@H](c3cccc(OC(C)(C)C(=O)O)c3)C2)cc1`, the “activity change, negative = inhibition” value was -24.2% (inactive).

Take `COC(=O)c1ccc(O[C@@H]2O[C@H](CO)[C@@H](O)[C@H](O)[C@H]2O)c(OC)c1`: the “activity change, negative = inhibition” value is -16.3% [at 33.1 µM] (inactive).

With `CC/C=C\C[C@H]1C(=O)C=C[C@@H]1CCCCCCCC(=O)O`, the “activity change, negative = inhibition” value is -19.1% (inactive).

Consider `CC(=O)[C@@H]1CC[C@]2(C(=O)O)CC[C@]3(C)C(CCC4[C@@]5(C)CC[C@H](O)C(C)(C)C5CC[C@]43C)C12` (some centres undefined), for which the “activity change, negative = inhibition” value was -18.7% [at 33.1 µM] (inactive).

As to `COC(=O)CC[C@@H](C)[C@H]1CC[C@H]2[C@@H]3CC(=O)[C@H]4C[C@H](OC(C)=O)CC[C@]4(C)[C@H]3CC[C@]12C`, the compound was classed as inactive.

Regarding `CC(=O)C1CCC2(C)C3=C(CCC12C)C1(C)CCC(=O)C(C)(C)C1CC3` (centres undefined), the “activity change, negative = inhibition” value was -9.09% [at 33.1 µM] (inactive).

On to `C[C@H]1[C@H](C)CC[C@]2(C(=O)O[C@@H]3O[C@H](CO)[C@@H](O)[C@H](O)[C@H]3O)CC[C@]3(C(=O)O)C(=CCC4[C@@]5(C)CC[C@H](O[C@@H]6O[C@H](CO)[C@@H](O)[C@H](O)[C@H]6O)C(C)(C)C5CC[C@]43C)[C@H]12` (some centres undefined), for which the “activity change, negative = inhibition” value is -20% [at 15.1 µM] (inactive).

Turning to `COc1cc([C@@H]2Oc3c(OC)cc(CCCO)cc3[C@@H]2CO[C@@H]2O[C@H](CO)[C@@H](O)[C@H](O)[C@H]2O)ccc1O`, the “outcome” value was “inactive [at 33.1 µM]”.
